Assay outcomes from PubChem.
AMPAR-TARP mod – modulators of AMPA receptor GluA2-stargazin complexes; O88602+P19491; calls only at 30 µM; HEK293 GluA2+stargazin, membrane potential dye (FDSS), glutamate EC50; hits were called plate by plate, in both directions; hit rate 3.5% among 40,000;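 active = any of four per-well response measures lying three or more SD from its plate-wide compound average, in either direction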
GIRK2 activator – Activates human GIRK2-containing potassium channels; HEK293 GIRK2/NPY4 cells, thallium flux fluorescence; AID 1259324; activation (% efficacy), % for hits at 75 µM; 34,000 tested, under 10 active; P48051;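 active = primary screen hit, no activity in plain HEK293 cells, and in GIRK2-only cells above 5% efficacy rising with concentration; inactive = the rest, including fluorescent compounds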;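 also: efficacy is normalized control-subtracted fluorescence 15 s after thallium addition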
Target sequence (P48051 whole entry, looked up): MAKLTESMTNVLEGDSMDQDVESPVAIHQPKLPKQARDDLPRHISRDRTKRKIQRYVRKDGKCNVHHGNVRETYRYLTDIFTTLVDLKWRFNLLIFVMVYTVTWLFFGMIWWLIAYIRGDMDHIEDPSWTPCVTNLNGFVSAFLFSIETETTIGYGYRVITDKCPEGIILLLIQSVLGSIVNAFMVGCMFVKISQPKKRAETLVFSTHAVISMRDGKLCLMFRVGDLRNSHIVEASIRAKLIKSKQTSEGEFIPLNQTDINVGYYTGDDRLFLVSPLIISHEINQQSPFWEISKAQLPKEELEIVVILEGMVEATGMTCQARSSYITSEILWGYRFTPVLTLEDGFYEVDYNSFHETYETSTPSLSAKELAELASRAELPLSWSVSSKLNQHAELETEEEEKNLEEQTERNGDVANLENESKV
Each line names hits and unclear results; the compound was inactive in the other large screens; ! = a repeat was not active. The entries come from a sample that favours hits as a whole.

COC(=O)C1CCN(C(=O)c2cc3c(=O)n(C)c(=O)n(C)c3s2)CC1	none
O=S(=O)(NCC(O)(c1ccccc1)C(F)(F)F)c1ccc(F)c(Cl)c1 (configuration not stated)	none
O=C(/C=C/c1cccs1)Nc1nnc(-c2ccc(Br)s2)o1	none (no result: AMPAR-TARP mod)
O=C(Nc1cccc(C(F)(F)F)c1)c1ccc(S(=O)(=O)NCc2cccs2)o1	AMPAR-TARP mod active
COc1cccc(C2C(C#N)=C(N)Oc3cc(C)n(Cc4cccc(C)c4)c(=O)c32)c1 (configuration not stated)	none (no result: GIRK2 activator)
CN(C)C(=O)CSc1ncnc2sc(-c3ccccc3)cc12	AMPAR-TARP mod active
COc1nn(C)cc1C(=O)NCC(=O)Nc1ccc(C#N)cc1	none
O=C(C(=O)N(Cc1ccccc1)Cc1ccccc1)c1cn(CC(=O)N2CCOCC2)c2ccccc12	none (no result: GIRK2 activator)
CC(=O)N1CCc2c(sc(NC(=O)c3ccn(C)n3)c2-c2nc3ccccc3s2)C1	none (no result: GIRK2 activator)
Cc1ccc(NS(=O)(=O)c2ccccc2)c(C(=O)c2ccccc2)c1	AMPAR-TARP mod active (no result: GIRK2 activator)
CNc1oc(-c2ccc(S(=O)(=O)N3CCc4ccccc4C3)cc2)nc1C#N	none
O=C(c1ccc2c(c1)OCCO2)N(Cc1ccncc1)c1nc2c(F)cccc2s1	none
Cc1ccc([N+](=O)[O-])cc1NC(=O)c1ccc(=O)n(Cc2ccccc2)c1	none
CC(=O)Nc1sc2c(c1-c1nc3ccccc3s1)CCN(Cc1ccccc1)C2	none (no result: GIRK2 activator)
CC(=O)CC1(O)C(=O)N(CCOc2ccc(C(C)(C)C)cc2)c2ccccc21 (configuration not stated)	AMPAR-TARP mod active!
CCN1CCc2c(sc(NC(=O)c3ccc(OC)c(OC)c3)c2-c2nc3ccccc3s2)C1	AMPAR-TARP mod active (no result: GIRK2 activator)
COc1ccc(OCC(=O)Nc2ccc3c(c2)N(CCC(C)C)C(=O)C(C)(C)CO3)cc1	none (no result: GIRK2 activator)
O=C(Oc1ccccc1)N1CCC(CNS(=O)(=O)c2ccccc2Br)CC1	none
O=C(Cc1ccc(NS(=O)(=O)c2cc(F)ccc2F)cc1)NCc1cccs1	none
C=CCN1C(=O)/C(=C\C=C2/SCCN2C)SC1=S	AMPAR-TARP mod active (no result: GIRK2 activator)
CCCCN1CC(c2nc3ccccc3n2Cc2ccccc2)CC1=O (configuration not stated)	none (no result: GIRK2 activator)
O=C(c1cccc(F)c1)N(CCCn1ccnc1)c1nc2c(F)cccc2s1	AMPAR-TARP mod active
Cc1cnc2c(c1SCC(=O)N(C(C)C)C(C)C)c(=O)n(C)c(=O)n2C	none
O=C(Nc1ccc2sccc2c1)c1ccno1	AMPAR-TARP mod active
CCOCCn1c(=O)c2c(nc3n(-c4cccc(C)c4)c(C)c(C)n23)n(C)c1=O	none (no result: GIRK2 activator)
CS(=O)(=O)N1CCC(CNC(=O)CSCc2ccccc2)CC1	none (no result: AMPAR-TARP mod)
CC(C)Cc1cnc2c(c1SCC(=O)N(C(C)C)C(C)C)c(=O)n(C)c(=O)n2C	AMPAR-TARP mod active (no result: GIRK2 activator)
COc1ccc(F)cc1S(=O)(=O)NCCC(O)C(C)(C)C (configuration not stated)	AMPAR-TARP mod active
COc1cccc(N2C(=O)c3cccc4c(N5CCCCCC5)ccc(c34)C2=O)c1	none (no result: GIRK2 activator)
CCOc1cn(-c2ccc(F)cc2)nc1C(=O)N1CCCCC1	none
COc1cc(C(C)=O)ccc1OCC(=O)Nc1c(C)nc2cc(C)ccn2c1=O	none
CCOc1ccc2ccccc2c1C(=O)NCC(c1cccs1)N1CCOCC1 (configuration not stated)	AMPAR-TARP mod active
CC(=O)Cc1nsc(NC(=O)c2oc3ccc(C)cc3c2C)n1	none (no result: GIRK2 activator)
COc1ccc(CCNc2cc(C)nc3c(-c4ccccc4OC)cnn23)cc1OC	AMPAR-TARP mod active
Cc1c(C)n2c3c(=O)n(CCN4CCCCC4)c(=O)n(C)c3nc2n1C1CCCC1	none
COc1ccc(OC)c(S(=O)(=O)NCCNc2ccc(Nc3cc(C)ccn3)nn2)c1	none (no result: GIRK2 activator)
CCCCC1CCC(C(=O)NCCS(=O)(=O)N2CCN(c3ccccn3)CC2)CC1 (configuration not stated)	none (no result: AMPAR-TARP mod)
COCCn1c(SCc2ccc(C(F)(F)F)cc2)nnc1-c1cn(C)nc1OC	AMPAR-TARP mod active
CCC(=O)NCCOc1ccc(-c2cccs2)nn1	none
O=C1CN(Cc2ccco2)C2CS(=O)(=O)CC2N1c1ccc(Cl)cc1 (configuration not stated)	none
CC(C)c1nnc(C2CCN(C(=O)NCc3cccs3)CC2)o1	none
N#C/C(=C\c1ccnc2ccccc12)c1nc(-c2ccc(F)cc2)cs1	none
COc1ccc(N2C(=O)CS(=O)(=O)C23C(=O)N(Cc2ccccc2C)c2ccccc23)cc1 (configuration not stated)	AMPAR-TARP mod active (no result: GIRK2 activator)
O=C(NCC1CCN(C(=O)Nc2ccc(F)cc2)CC1)c1ccc(Cl)s1	none
Cn1c(=O)c(C(=O)Nc2ccc(S(N)(=O)=O)cc2)cc2cccnc21	AMPAR-TARP mod active
CC(=O)Cn1c(=O)c2c(nc3n2CCCN3c2ccc(Cl)cc2)n(C)c1=O	none (no result: GIRK2 activator)
COc1cn(CC(=O)Nc2cccc(C(F)(F)F)c2)c(CSc2nc(C)cs2)cc1=O	none
C=CCN1CC(c2nc3ccccc3n2Cc2ccc(C)cc2)CC1=O (configuration not stated)	none (no result: GIRK2 activator)
O=C(CC1CCCCN1S(=O)(=O)c1ccccc1)NC1CCCCC1 (configuration not stated)	AMPAR-TARP mod active (no result: GIRK2 activator)
Cc1cc(C(=O)NCC2CCN(C(=O)c3cc4ccccc4o3)CC2)c(C)o1	none
O=C(NCC1(O)CCOCC1)C(=O)Nc1ccc2c(c1)OCCO2	none
COc1ccc(-c2ccc(=O)n(CCCC(=O)Nc3ccccc3C(N)=O)n2)cc1	none
COC(=O)Nc1ccc(C)c(N2CCCCC2=O)c1	none
CCn1ccc(C(=O)Nc2nc3cc(C)cc(C)c3s2)n1	none (no result: AMPAR-TARP mod)
Cc1ccc(S(=O)(=O)Nc2ccccc2C(=O)Nc2ccc(C)cc2C(=O)c2ccccc2)cc1	none (no result: GIRK2 activator)
CC(C)(C)N1CC(c2nc3ccccc3n2Cc2c(F)cccc2Cl)CC1=O (configuration not stated)	AMPAR-TARP mod active (no result: GIRK2 activator)
COc1ccc(-c2nnc(NC(=O)c3cccc(S(=O)(=O)C(C)C)c3)o2)c(OC)c1	AMPAR-TARP mod active
COc1cc(C(C)=O)ccc1OCC(=O)N1CCN(c2ccc3nncn3n2)CC1	AMPAR-TARP mod active
COc1ccc(-c2nc(COC(=O)c3nnn(-c4ccc(F)cc4)c3C)c(C)o2)c(OC)c1	none
CCOc1cn(-c2ccc(F)cc2)nc1C(=O)NC1CCCCC1C (configuration not stated)	AMPAR-TARP mod active
COCCn1c(-c2ccc(F)cc2)nc2c(c(=O)c3ccccc3n2C)c1=O	none (no result: GIRK2 activator)
COc1ccc(CCNc2cc(C)nc3c(-c4ccccc4OC)c(C)nn23)cc1OC	none
COC(=O)c1ccc2c(=O)n(CCN3CCN(c4ccccc4)CC3)c(=S)[nH]c2c1	none
O=C(CSc1ccc(NC(=O)c2ccco2)nn1)NCc1ccccc1Cl	AMPAR-TARP mod active
CCCCN1CC(c2nc3ccccc3n2Cc2c(F)cccc2Cl)CC1=O (configuration not stated)	AMPAR-TARP mod active (no result: GIRK2 activator)
Cc1ccc([N+](=O)[O-])cc1NC(=O)c1ccc(C(C)(C)C)cc1	AMPAR-TARP mod active
CCOc1ccc2nc(N(CCN3CCOCC3)C(=O)c3ccnn3C)sc2c1	none
CC(C)(C)N1CC(c2nc3ccccc3n2Cc2ccccc2)CC1=O (configuration not stated)	AMPAR-TARP mod active (no result: GIRK2 activator)
COc1ccc2nc(N(Cc3ccccc3)C(=O)Cc3ccc(S(C)(=O)=O)cc3)sc2c1	none (no result: GIRK2 activator)
CS(=O)(=O)N1CCCC(C(=O)Nc2cc(Cl)cc(Cl)c2)C1 (configuration not stated)	none
